# The source made the active and inactive calls. Rule for the calls: active = hit-call score of the fitted dose curve at least 0.9, where 1 is the maximum; inactive = score below 0.9.
# Read-out: solute carrier (SLC22A1), SLC22A1 (gene 6580)
# Assay: LTEA_HepaRG_SLC22A1: Life Technologies and Expression Analysis (LTEA) Assay for solute carrier (SLC22A1) using HepaRG (AID 2283524)
# Conditions: mRNA level, 48 h; actives raise or lower the signal
# Summary of the method: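 Differentiated human HepaRG cells in serum-free induction medium, exposed 48 h in duplicate to 8-point half-log series from 100 µM top in 0.5% DMSO. SLC22A1 mRNA by TaqMan qRT-PCR normalized to ACTB, GAPDH, POLR2A; bidirectional fit versus DMSO.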
# Nuclear factor erythroid 2-related factor 2 (Homo sapiens), sequence (Q16236 whole entry, looked up): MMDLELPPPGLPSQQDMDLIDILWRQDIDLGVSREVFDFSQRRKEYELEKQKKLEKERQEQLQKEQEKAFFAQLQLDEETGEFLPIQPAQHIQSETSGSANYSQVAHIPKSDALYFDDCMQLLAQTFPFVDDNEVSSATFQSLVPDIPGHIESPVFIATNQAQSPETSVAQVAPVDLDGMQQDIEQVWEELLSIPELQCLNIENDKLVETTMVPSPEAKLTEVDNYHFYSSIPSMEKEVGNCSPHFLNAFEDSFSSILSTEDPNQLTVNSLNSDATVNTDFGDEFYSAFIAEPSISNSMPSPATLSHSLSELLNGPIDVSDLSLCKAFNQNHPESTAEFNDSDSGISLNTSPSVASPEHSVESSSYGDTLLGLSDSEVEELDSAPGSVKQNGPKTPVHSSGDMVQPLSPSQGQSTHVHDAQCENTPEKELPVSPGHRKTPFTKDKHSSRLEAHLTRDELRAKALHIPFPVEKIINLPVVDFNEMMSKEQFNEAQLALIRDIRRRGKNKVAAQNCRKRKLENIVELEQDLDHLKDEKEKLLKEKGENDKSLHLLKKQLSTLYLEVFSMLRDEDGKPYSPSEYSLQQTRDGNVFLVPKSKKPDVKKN
row,Structure (SMILES),outcome
1,ClC(Cl)c1ccccc1,inactive
2,CC(C)(C)c1ccc(O)cc1,inactive
3,CCC(C)(C)c1ccc(O)cc1,inactive
4,c1ccc2c(c1)Nc1ccccc1S2,inactive
5,CCNc1nc(Cl)nc(NC(C)(C)C)n1,inactive
6,Nc1cc2c3c(c1)C(c1ccccc1)=N[C@@H](NC(=O)c1cccnc1)C(=O)N3CC2,inactive
7,ClC(Cl)(Cl)c1ccccc1,inactive
8,O=[N+]([O-])c1ccccc1,inactive
9,CCOP(=S)(Oc1ccc([N+](=O)[O-])cc1)c1ccccc1 (stereo unspecified),inactive
10,CCCCN(CCCC)SN(C)C(=O)Oc1cccc2c1OC(C)(C)C2,inactive
11,c1nc[nH]n1,inactive
12,CN(C)C(=O)Cl,inactive
13,CCN(CC)c1ccccc1,inactive
14,Nc1ccc(Cl)cc1,inactive
15,CCCCCCCc1ccc(O)cc1,inactive
16,Cc1ccc(O)cc1C,inactive
17,c1cc2c3c(cccc3c1)CC2,inactive
18,CCC1(c2ccccc2)C(=O)N=C(O)NC1=O (stereo unspecified),inactive
19,O=P1(N(CCCl)CCCl)NCCCO1 (stereo unspecified),inactive
20,[N-]=[N+]=[N-],inactive
21,Cc1ccc(N)cc1N,inactive
22,CCOC(=O)c1ccccc1C(=O)OCC,inactive

# Read-out: Pyruvate Dehydrogenase Kinase 4 (PDK4), PDK4 (gene 5166)
# Assay: LTEA_HepaRG_PDK4: Life Technologies and Expression Analysis (LTEA) Assay for Pyruvate Dehydrogenase Kinase 4 (PDK4) using HepaRG (AID 2283525)
# Conditions: mRNA level, 48 h; actives raise or lower the signal
# Summary of the method: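 HepaRG cells plated 48 h, then switched to serum-free induction medium and exposed in duplicate for 48 h to 8 half-log concentrations from 100 uM in 0.5% DMSO. PDK4 mRNA measured by qRT-PCR, normalized to ACTB, GAPDH and POLR2A; bidirectional fit versus DMSO.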
Structure (SMILES),outcome,AC50
ClC(Cl)c1ccccc1,inactive,–
CC(C)(C)c1ccc(O)cc1,inactive,–
CCC(C)(C)c1ccc(O)cc1,inactive,–
c1ccc2c(c1)Nc1ccccc1S2,inactive,–
CCNc1nc(Cl)nc(NC(C)(C)C)n1,inactive,–
Nc1cc2c3c(c1)C(c1ccccc1)=N[C@@H](NC(=O)c1cccnc1)C(=O)N3CC2,inactive,–
ClC(Cl)(Cl)c1ccccc1,inactive,–
O=[N+]([O-])c1ccccc1,inactive,–
CCOP(=S)(Oc1ccc([N+](=O)[O-])cc1)c1ccccc1 (stereo unspecified),inactive,–
CCCCN(CCCC)SN(C)C(=O)Oc1cccc2c1OC(C)(C)C2,inactive,–
c1nc[nH]n1,inactive,–
CN(C)C(=O)Cl,inactive,–
CCN(CC)c1ccccc1,inactive,–
Nc1ccc(Cl)cc1,inactive,–
CCCCCCCc1ccc(O)cc1,inactive,–
Cc1ccc(O)cc1C,inactive,–
c1cc2c3c(cccc3c1)CC2,inactive,–
CCC1(c2ccccc2)C(=O)N=C(O)NC1=O (stereo unspecified),inactive,–
O=P1(N(CCCl)CCCl)NCCCO1 (stereo unspecified),inactive,–
[N-]=[N+]=[N-],–,71.7 µM (active)
Cc1ccc(N)cc1N,–,36.3 µM (active)
CCOC(=O)c1ccccc1C(=O)OCC,inactive,–

# Read-out: NAD(P)H dehydrogenase [quinone] 1 (NQO1), NQO1 (gene 1728)
# Assay: LTEA_HepaRG_NQO1: Life Technologies and Expression Analysis (LTEA) Assay for NAD(P)H dehydrogenase [quinone] 1 (NQO1) using HepaRG (AID 2283526)
# Conditions: mRNA level, 48 h; actives raise or lower the signal
# Summary of the method: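 Differentiated HepaRG cells, plated 48 h and then switched to serum-free induction medium, were exposed in duplicate for 48 h to 8-point half-log concentrations up to 100 uM in 0.5% DMSO. mRNA measured by qRT-PCR, normalized to ACTB, GAPDH, POLR2A; bidirectional fit versus DMSO.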
Structure (SMILES),outcome,AC50
ClC(Cl)c1ccccc1,inactive,–
CC(C)(C)c1ccc(O)cc1,inactive,–
CCC(C)(C)c1ccc(O)cc1,inactive,–
c1ccc2c(c1)Nc1ccccc1S2,inactive,–
CCNc1nc(Cl)nc(NC(C)(C)C)n1,inactive,–
Nc1cc2c3c(c1)C(c1ccccc1)=N[C@@H](NC(=O)c1cccnc1)C(=O)N3CC2,inactive,–
ClC(Cl)(Cl)c1ccccc1,inactive,–
O=[N+]([O-])c1ccccc1,inactive,–
CCCCN(CCCC)SN(C)C(=O)Oc1cccc2c1OC(C)(C)C2,inactive,–
c1nc[nH]n1,–,0.106 µM (active)
CN(C)C(=O)Cl,inactive,–
CCN(CC)c1ccccc1,inactive,–
Nc1ccc(Cl)cc1,inactive,–
CCCCCCCc1ccc(O)cc1,inactive,–
Cc1ccc(O)cc1C,inactive,–
c1cc2c3c(cccc3c1)CC2,inactive,–
CCC1(c2ccccc2)C(=O)N=C(O)NC1=O (stereo unspecified),inactive,–
O=P1(N(CCCl)CCCl)NCCCO1 (stereo unspecified),inactive,–
[N-]=[N+]=[N-],inactive,–
Cc1ccc(N)cc1N,inactive,–
CCOC(=O)c1ccccc1C(=O)OCC,inactive,–

# Read-out: Nuclear factor erythroid 2-related factor 2 (Homo sapiens) (UniProt Q16236)
# Assay: LTEA_HepaRG_NFE2L2: Life Technologies and Expression Analysis (LTEA) Assay for Nuclear factor erythroid 2-related factor 2 (NFE2L2) Transcription Factor using HepaRG (AID 2283527);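 for outcome: TaqMan qRT-PCR transcript level normalised to ACTB GAPDH and POLR2A housekeeping genes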
# Conditions: mRNA level, 48 h; actives raise or lower the signal
# Summary of the method: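 Differentiated human HepaRG cells, serum-free induction medium, exposed 48 h in duplicate to eight half-log concentrations up to 100 uM in 0.5% DMSO. NFE2L2 mRNA by Fluidigm TaqMan qRT-PCR, normalised to ACTB, GAPDH, POLR2A; bidirectional change versus DMSO.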
Structure (SMILES),outcome,AC50
ClC(Cl)c1ccccc1,inactive,–
CCC(C)(C)c1ccc(O)cc1,inactive,–
c1ccc2c(c1)Nc1ccccc1S2,inactive,–
CCNc1nc(Cl)nc(NC(C)(C)C)n1,inactive,–
Nc1cc2c3c(c1)C(c1ccccc1)=N[C@@H](NC(=O)c1cccnc1)C(=O)N3CC2,inactive,–
O=[N+]([O-])c1ccccc1,inactive,–
CCOP(=S)(Oc1ccc([N+](=O)[O-])cc1)c1ccccc1 (stereo unspecified),–,37.9 µM (active)
CCCCN(CCCC)SN(C)C(=O)Oc1cccc2c1OC(C)(C)C2,inactive,–
c1nc[nH]n1,inactive,–
CN(C)C(=O)Cl,inactive,–
CCN(CC)c1ccccc1,inactive,–
Nc1ccc(Cl)cc1,inactive,–
CCCCCCCc1ccc(O)cc1,inactive,–
c1cc2c3c(cccc3c1)CC2,inactive,–
CCC1(c2ccccc2)C(=O)N=C(O)NC1=O (stereo unspecified),inactive,–
O=P1(N(CCCl)CCCl)NCCCO1 (stereo unspecified),inactive,–
[N-]=[N+]=[N-],inactive,–
Cc1ccc(N)cc1N,inactive,–
CCOC(=O)c1ccccc1C(=O)OCC,inactive,–

# Read-out: succinate dehydrogenase complex iron sulfur subunit B (SDHB), SDHB (gene 6390)
# Assay: LTEA_HepaRG_SDHB: Life Technologies and Expression Analysis (LTEA) Assay for succinate dehydrogenase complex iron sulfur subunit B (SDHB) using HepaRG (AID 2283528)
# Conditions: mRNA level, 48 h; actives raise or lower the signal
# Summary of the method: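 HepaRG, 48 h exposure, 8-pt half-log series from 100 uM in 0.5% DMSO, duplicates. Readout: SDHB mRNA by Fluidigm qRT-PCR vs housekeeping genes; bidirectional fit relative to DMSO.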
Structure (SMILES),outcome,AC50
ClC(Cl)c1ccccc1,inactive,–
CC(C)(C)c1ccc(O)cc1,inactive,–
CCC(C)(C)c1ccc(O)cc1,inactive,–
c1ccc2c(c1)Nc1ccccc1S2,inactive,–
CCNc1nc(Cl)nc(NC(C)(C)C)n1,inactive,–
Nc1cc2c3c(c1)C(c1ccccc1)=N[C@@H](NC(=O)c1cccnc1)C(=O)N3CC2,inactive,–
ClC(Cl)(Cl)c1ccccc1,inactive,–
O=[N+]([O-])c1ccccc1,inactive,–
CCOP(=S)(Oc1ccc([N+](=O)[O-])cc1)c1ccccc1 (stereo unspecified),inactive,–
CCCCN(CCCC)SN(C)C(=O)Oc1cccc2c1OC(C)(C)C2,inactive,–
c1nc[nH]n1,inactive,–
CN(C)C(=O)Cl,inactive,–
CCN(CC)c1ccccc1,inactive,–
Nc1ccc(Cl)cc1,inactive,–
CCCCCCCc1ccc(O)cc1,inactive,–
Cc1ccc(O)cc1C,inactive,–
c1cc2c3c(cccc3c1)CC2,inactive,–
CCC1(c2ccccc2)C(=O)N=C(O)NC1=O (stereo unspecified),inactive,–
O=P1(N(CCCl)CCCl)NCCCO1 (stereo unspecified),inactive,–
[N-]=[N+]=[N-],–,50 µM (active)
Cc1ccc(N)cc1N,inactive,–
CCOC(=O)c1ccccc1C(=O)OCC,inactive,–
